Source: article PMC5540273 (PLoS ONE, 2017)
Like-named read-outs stand apart in the source and are kept apart here.

How the values were obtained:
MAP3K15 = details: concentration: 1 μM, replicates: in singlicate; n = 1
MAP3K1 = details: concentration: 1 μM, replicates: in singlicate; n = 1
MAP3K2 = details: concentration: 1 μM, replicates: in singlicate; n = 1
MAP3K3 = details: concentration: 1 μM, replicates: in singlicate; n = 1
MAP3K4 = details: concentration: 1 μM, replicates: in singlicate; n = 1
MAP4K2 = details: concentration: 1 μM, replicates: in singlicate; n = 1
MAP4K3 = details: concentration: 1 μM, replicates: in singlicate; n = 1
MAP4K4 = details: concentration: 1 μM, replicates: in singlicate; n = 1
MAP4K5 = details: concentration: 1 μM, replicates: in singlicate; n = 1
MAPKAPK2 = details: n = 1
[1] = concentration: 1 μM, replicates: in singlicate
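Further: KINOMEscan kinase panel screen.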

SMILES | %Inh (MAP3K15) [%] | %Inh (MAP3K1) [%] | %Inh (MAP3K2) [%] | %Inh (MAP3K3) [%] | %Inh (MAP3K4) [%] | %Inh (MAP4K2) [%] | %Inh (MAP4K3) [%] | %Inh (MAP4K4) [%] | %Inh (MAP4K5) [%] | %Inh (MAPKAPK2; [1]) [%] | %Inh (MAPKAPK2; 1 µM) [%]
Cc1ccc(F)c(C(=O)Nc2cccc(-c3nn4ccccc4c3-c3ccnc(Nc4cccc(F)c4)n3)c2)c1F [GSK361061] | 24 | 31 | 16 | 0 | 44 | 0 | 18 | 25 | 80 | 23 | 
Cc1cccc(NC(=O)Nc2ccc(Oc3ncnc4ccn(C)c34)cc2)c1 | 0 | 0 | 0 | 0 | 0 | 0 | 0 | 0 | 0 | 0 | 
Oc1cc(Nc2ccnc3cc(I)ccc23)ccc1F [GW552771] | 11 | 7 | 9 | 0 | 0 | 0 | 0 | 67 | 100 | 24 | 
Cc1ccc(C)c(NC(=O)NC2CCN(c3ccnc(Nc4ccc(F)cc4)n3)C2)c1 (centres unmarked) [GSK1379720] | 0 | 0 | 0 | 0 | 18 | 0 | 0 | 0 | 0 | 23 | 
Clc1ccc(-c2nn3ncccc3c2-c2ccnc(Nc3ccc4c(c3)OCCO4)n2)cc1 [GW829116] | 0 | 0 | 7 | 2 | 0 | 0 | 0 | 12 | 0 | 0 | 
FC(F)(F)c1ccc(/C=C/c2cncnc2Nc2ccc3[nH]c(Cc4ccccc4)nc3c2)cc1 [GW709199] | 0 | 0 | 0 | 1 | 15 | 0 | 0 | 0 | 0 | 3 | 
CC(=O)Nc1nc2cnc(Nc3cc(NC(=O)c4cccc(C5(C#N)CC5)c4Cl)ccc3C)nc2s1 | 0 | 0 | 0 | 0 | 10 | 16 | 0 | 17 | 0 | 0 | 
COc1cc(Nc2nccc(-c3c(-c4cccc(NC(=O)c5c(F)cccc5F)c4)nn4ccccc34)n2)cc(OC)c1OC [GSK323521] | 0 | 27 | 56 | 20 | 65 | 37 | 71 | 0 | 70 | 24 | 
Cl.NC(=O)c1cccc(Nc2nccc(Nc3ccc(Oc4c(Cl)cccc4Cl)c(Cl)c3)n2)c1 [GW659009] | 18 | 0 | 0 | 3 | 0 | 10 | 0 | 0 | 0 | 0 | 
O=C(Nc1cccc(-c2nn3ccccc3c2-c2ccnc(Nc3cccc(C(F)(F)F)c3)n2)c1)c1c(F)cccc1F [GSK292658] | 26 | 11 | 0 | 2 | 6 | 6 | 0 | 1 | 15 | 21 | 
COc1cc(Nc2ncc3c(C)nc(-c4cc5ccccc5[nH]4)n3n2)cc(OC)c1OC [GW869516] | 0 | 0 | 0 | 14 | 52 | 0 | 0 | 19 | 11 | 0 | 
CCn1c(-c2nonc2N)nc2c(C#CC(C)(C)O)ncc(OCCCCN)c21.O=C(O)C(F)(F)F.O=C(O)C(F)(F)F [GSK507274] | 3 | 100 | 90 | 81 | 53 | 0 | 0 | 7 | 35 |  | 28
COC(=O)Nc1nc2ccc(Oc3ccc(NC(=O)Nc4cc(C(F)(F)F)ccc4F)cc3)cc2n1C.Cl [GW692089] | 0 | 2 | 0 | 0 | 0 | 0 | 0 | 0 | 0 | 6 | 
Cc1occc1-c1ncc(OC[C@@H](N)Cc2c[nH]c3ccccc23)cc1-c1ccc2[nH]nc(C)c2c1.O=C(O)C(F)(F)F [GSK682037] | 10 | 11 | 96.9 | 98.6 | 22 | 99.3 | 99.4 | 99.2 | 99.6 | 0 | 
COc1cccc(C2=C(Nc3ccc(Cl)c(C(=O)O)c3)C(=O)NC2=O)c1 [SB-390769] | 24 | 13 | 100 | 0 | 29 | 100 | 0 | 100 | 100 | 26 | 
NCCCC(NC(=O)c1cc(Br)c(-c2ccnc3[nH]ccc23)s1)c1ccccc1.O=C(O)C(F)(F)F.O=C(O)C(F)(F)F (centres unmarked) [GSK1287544] | 23 | 9 | 24 | 0 | 9 | 31 | 4 | 17 | 2 | 0 | 
COc1cc(Nc2nccc(N3CCC(NC(=O)c4cc5ccccc5s4)C3)n2)cc(OC)c1OC (centres unmarked) [GSK1379760] | 0 | 7 | 0 | 11 | 16 | 13 | 8 | 25 | 28 | 0 | 
Nc1ncc(-c2ccc3nccc(-c4ccncc4)c3c2)cc1S(=O)(=O)N1CCOCC1 [GSK1627798] | 0 | 7 | 19 | 0 | 9 | 0 | 0 | 0 | 3 | 14 | 
CC(C)c1nc(-c2cccc(NS(=O)(=O)c3c(F)cccc3F)c2F)c(-c2ccnc(Nc3ccc(N4CCOCC4)nc3)n2)s1 [GSK2008607] | 0 | 15 | 97.7 | 80 | 91.7 | 0 | 88 | 40 | 88 | 0 | 
c1ccc(Oc2ccc(Nc3ccnc4cc(-c5ccc(CNCCN6CCOCC6)o5)ccc34)cc2)nc1 [GW567145] | 0 | 9 | 1 | 0 | 0 | 0 | 0 | 9 | 56 | 0 | 
COc1cc(Nc2nccc(-c3c(-c4cccc(NC(=O)c5c(F)cccc5F)c4)nn4ncccc34)n2)cc(OC)c1OC [GSK327238] | 0 | 11 | 95.4 | 92.9 | 88 | 12 | 83 | 67 | 98.8 | 7 | 
COC(=O)Nc1nc2cc(Oc3ccc(NC(=O)Nc4cc(C(F)(F)F)ccc4F)cn3)ccc2[nH]1.Cl.Cl [GW681170] | 0 | 11 | 0 | 0 | 9 | 0 | 3 | 3 | 0 | 0 | 

SMILES | %Inh (MAP3K15) [%] | %Inh (MAP3K1) [%] | %Inh (MAP3K2) [%] | %Inh (MAP3K3) [%] | %Inh (MAP3K4) [%] | %Inh (MAP4K2) [%] | %Inh (MAP4K3) [%] | %Inh (MAP4K4) [%] | %Inh (MAP4K5) [%] | %Inh (MAPKAPK2; [1]) [%] | %Inh (MAPKAPK2; 1 µM) [%]
Nc1n[nH]c2cnc(-c3ccccc3)cc12 [SB-642124] | 21 | 14 | 12 | 0 | 23 | 31 | 3 | 17 | 0 | 20 | 
COc1ccc(-c2coc3ccc(-c4nnc(SCc5ccc(OC)c(C(F)(F)F)c5)o4)cc23)cc1 | 0 | 0 | 10 | 0 | 0 | 0 | 0 | 6 | 0 | 0 | 
CCCCc1nn2ncccc2c1-c1ccnc(Nc2ccc(N3CCN(C)CC3)cc2)n1 [GW684941] | 9 | 16 | 37 | 49 | 40 | 0 | 12 | 0 | 21 | 0 | 
COc1cccc(NC(=O)NC2CCN(c3ccnc(Nc4cc(OC)c(OC)c(OC)c4)n3)C2)c1 (centres unmarked) [GSK1379763] | 0 | 80 | 3 | 0 | 39 | 0 | 12 | 56 | 81 | 0 | 
Cn1cc(-c2[nH]c3cc(NC(=O)[C@H](N)C4CCCCC4)cc4c3c2C=NNC4=O)cn1 | 52 | 35 | 98.3 | 94.8 | 9 | 97.3 | 86 | 48 | 52 | 0 | 
COc1cccc(-c2ccc3c(NC(=O)C4CC4)n[nH]c3n2)c1 [SB-710903] | 0 | 35 | 15 | 0 | 32 | 0 | 0 | 53 | 3 | 16 | 
CN(c1ccc(NC(=O)Nc2cc(C(F)(F)F)ccc2F)cc1)c1ccnc(Nc2ccc(S(N)(=O)=O)cc2)n1 [GW809893] | 0 | 33 | 7 | 15 | 72 | 26 | 96.8 | 97.7 | 99.2 | 0 | 
Cl.c1ccc(-c2ccc3c(Nc4ccc5[nH]ncc5c4)ccnc3c2)nc1 [GW440137] | 4 | 22 | 0 | 0 | 4 | 0 | 0 | 0 | 0 | 1 | 
Nc1ncnc2c1nc(-c1ccccc1)n2-c1ccccc1 [SKF-97293] | 22 | 34 | 28 | 14 | 35 | 18 | 3 | 0 | 2 | 0 | 
Cc1ccc(C(=O)N2CC[C@@H](O)C2)cc1-n1c(C)cc(OCc2ccc(F)cc2F)c(Br)c1=O | 0 | 0 | 0 | 0 | 0 | 0 | 0 | 6 | 8 | 0 | 
O=C(Nc1n[nH]c2nc(-c3ccc(O)cc3)ccc12)C1CC1 [SB-710363] | 32 | 10 | 13 | 30 | 0 | 41 | 0 | 53 | 0 | 0 | 
O=C(Nc1n[nH]c2cc(-c3ccoc3)ccc12)C1CC1 [SB-738481] | 10 | 0 | 3 | 50 | 17 | 2 | 0 | 10 | 0 | 0 | 
CNC(=O)c1ccccc1Nc1nc(Nc2ccc(N3CCOCC3)cc2)ncc1Cl.Cl [GSK1576028] | 36 | 22 | 99.5 | 99.4 | 90.1 | 93.5 | 98.9 | 28 | 81 | 0 | 
O=C(O)C(F)(F)F.O=C(O)C(F)(F)F.O=c1[nH]ccc2nc(N[C@@H]3CCCNC3)nc(Nc3ccc(S(=O)(=O)N4CCOCC4)cc3)c12 [GSK2177277] | 67 | 22 | 100 | 99.9 | 0 | 100 | 99 | 97.6 | 99.8 | 65 | 
COc1cccc(C(=O)Nc2cccc(Oc3ccc4nc(NC(=O)C5CC5)cn4n3)c2)c1 | 0 | 9 | 0 | 24 | 10 | 0 | 69 | 48 | 49 | 0 | 
COc1ccc(Nc2nccc(N3CCC(NC(=O)Nc4cccc(OC)c4)C3)n2)cc1 (centres unmarked) [GSK1379742] | 0 | 0 | 0 | 0 | 23 | 0 | 5 | 0 | 0 | 9 | 
COCCOCCOc1cc2ncc3c4ccc(C#N)cc4[nH]c3c2cc1OC | 65 | 0 | 0 | 4 | 17 | 11 | 39 | 42 | 19 | 0 | 
O=c1[nH]cc(-c2ccc(N3CCOCC3)cc2)c2sc(-c3cn[nH]c3)cc12 [GSK2276055] | 0 | 16 | 12 | 0 | 21 | 27 | 0 | 1 | 2 | 0 | 
Cn1cc(-c2ccc3c(c2)CCN3C(=O)Cc2cccc(Cl)c2)c2c(N)ncnc21 [GSK2606590] | 17 | 11 | 84 | 56 | 52 | 8 | 71 | 0 | 79 | 19 | 
O=C(Nc1cccc(Oc2ccc3nc(NC(=O)C4CC4)cn3n2)c1)c1ccccc1C(F)(F)F | 0 | 0 | 0 | 8 | 26 | 0 | 64 | 8 | 29 | 0 | 
Fc1ccc(-c2ncn(C3CCNCC3)c2-c2ccnc(Oc3ccc(-c4ccccc4)cc3)n2)cc1 [SB-245391] | 22 | 25 | 22 | 29 | 14 | 44 | 3 | 9 | 26 | 0 | 
CC(=O)N1CCN(c2ccc(Nc3nccc(-c4sc(C(C)C)nc4-c4cccc(NS(=O)(=O)c5cccc(Cl)c5)c4)n3)cn2)CC1 [GSK1660437] | 16 | 12 | 0 | 7 | 0 | 8 | 10 | 13 | 54 | 19 | 
